Screening data deposited in PubChem BioAssay by University of Kansas High Throughput Screening Laboratory.
Many of the other results were omitted from the sample, so hits are more common in it than they were.
mHTT-CaM PPI inh: mHTT-calmodulin interaction abrogation; P42858; AlphaScreen His-mHTT/GST-CaM binding, luminescence; inhibition, % at 15 µM; actives 3.6% (n = 190,000);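 further: 0% = both proteins with DMSO and 100% = one protein alone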
Pf apPOL block: Pf-apPOL DNA polymerase inhibition; Recombinant Pf-apPOL, molecular beacon fluorescence, 1.5 h; inhibition, % at 10 µM; actives 0.25% (n = 210,000); AID 1794808
* = called active by the depositor; x = no result given. No stated cut-off is given here; in the data, active means inhibition above about 50%; inactive means the rest.

SMILES	mHTT-CaM PPI inh	Pf apPOL block
O=C(C1CCCN(c2cn[nH]c(=O)c2)C1)N1CCCC1 (centres undefined)	-0.5	4.8
O=C(O)CN1C(=O)/C(=C\c2ccco2)SC1=S	3.4	x
COc1cccc(C2NC(C(=O)O)C3C(=O)N(c4ccccc4)C(=O)C23)c1O (centres undefined)	-8.0	-6.2
O=C(NC1CC1)c1cc2cc(Cl)ccc2[nH]1	-2.0	-2.6
Cc1cc(C(N)=O)c2cc(Cl)ccc2n1	0.7	-0.4
Cc1cccc(-c2cc(NC(=O)c3ccc([N+](=O)[O-])cc3)n[nH]2)c1	5.4	1.3
O=c1c2ccccc2nc(/C=C/c2cc(Br)ccc2O)n1CCCO	76.0*	16.0
Cc1ccc(NC(=O)C(=O)NCCCn2ccnc2)cc1F	16.7	-8.0
COc1ccc(CNC2=NCCNC23CCCCC3C)cc1 (centres undefined)	-5.3	5.0
CCC(=O)N1CCc2cn(CC(C)C)c3cccc(c23)C1	53.6*	-4.9
Cc1ccc(NC(=O)COc2ccccc2[N+](=O)[O-])c(Br)c1	3.8	-4.6
Oc1ccc(-c2[nH]ncc2Oc2ccccc2)c(O)c1O	100.0*	-2.4
Cc1cccc(COC[C@H](CC(C)C)N2CCN(C(=O)c3ccc(C(F)(F)F)cc3)CCC2=O)c1	90.3*	-2.2
O=C(NCc1ccccn1)c1cc2sccc2n1CC1CC1	13.1	-11.6
COc1ccccc1NC(=O)c1c(N)sc2c1CCCC2	30.7	-4.5
CSc1ccc(CNC(=O)C2CCN(c3ccncc3)CC2)cc1	-3.5	4.8
CC(=O)Nc1ccc(-c2noc(C3CCN(C(=O)c4cc5ccccc5[nH]4)CC3)n2)cc1	98.2*	3.0
O=C(O)c1ccc(C2Nc3ccc(I)cc3C3C=CCC32)cc1 (centres undefined)	97.0*	5.8
Cc1ccc(Nc2nc(-c3ccccc3)cs2)cc1C	72.9*	-7.5
COc1ccc(/C=C2\C(C)=C(C#N)c3nc(N)c(C#N)c(C)c32)cc1Br	20.0	-5.1
CCCc1ccc(Oc2c(C)oc3c(C)c(O)ccc3c2=O)cc1	1.5	-10.7
Cc1cc(C(c2ccccc2)c2cc(C)c(N)c(C)c2)cc(C)c1N	80.4*	-4.2
Cc1cccc(C2CC(C(=O)N3CCSCC3)CN(Cc3ccccc3)C2)c1 (centres undefined)	76.9*	2.9
CNC(=O)N1CCCC(c2cccc(C(=O)NCc3cccc(Br)c3)c2)C1 (centres undefined)	10.9	-3.5
O=C(CN1CC(c2nc(Cc3ccccc3)no2)C1)c1ccc(Cl)cc1	56.9*	20.3
SMILES	mHTT-CaM PPI inh	Pf apPOL block
O=C1C=CC(=O)C(C2=C3C(=O)N(Cc4ccccc4)CC(=O)N3CCC2)=C1	82.0*	-7.8
COc1cc(OC)cc(C(=O)N2CCC(c3cc(N)on3)CC2)c1	3.2	-3.8
Cc1nn(C)cc1C(C)NC(=O)c1c(Br)c(C)nn1C (centres undefined)	-8.4	x
O=C1NN(c2ccc(F)cc2)C(=O)/C1=C/c1cccc([N+](=O)[O-])c1	13.0	1.0
COc1cc([N+](=O)[O-])cc(C=Nc2ncccc2O)c1O	72.0*	2.6
Cc1ccc(/C=C2\N=C(c3ccc(C)c(C)c3)OC2=O)o1	3.0	-193.3
Cc1cccc(-c2ncc(C(=O)NC3CC3)c(N3CCCCC3)n2)c1	9.8	-3.1
CC(=O)Oc1ccc(C(=O)Nc2cc(Cl)ccc2OC(C)=O)cc1	68.8*	-0.6
COc1ccc(O)c(C(=O)CC(=O)c2ccccc2)c1	50.0*	2.2
COCCNC(=O)C1CCN(Cc2cc3ccccc3n2Cc2cccc(F)c2)CC1	63.0*	-2.9
O=C1C2=C(Nc3[nH]n(-c4ccccc4)c(=O)c3C2c2ccc([N+](=O)[O-])cc2)c2ccccc21 (centres undefined)	50.0*	1.4
O=C(Nc1c2c(nn1-c1ccc(Cl)cc1)CS(=O)(=O)C2)c1ccccc1Br	-1.0	-0.1
Cc1ccccc1CNC(=O)C1(C)CCCN(S(=O)(=O)c2ccc(F)c(Cl)c2)C1 (centres undefined)	83.8*	-2.4
Cc1cc(NC(=O)c2ccc(Cl)cc2Cl)ccc1NC(=O)c1ccccc1	-1.3	-2.9
CCc1onc(C)c1C1CCCN1Cc1ccc(O)cc1 (centres undefined)	-0.6	8.9
CC1(C)CC(=O)C2=C(C1)Nc1nc(-c3ccccc3)nn1C2c1ccc(Br)cc1 (centres undefined)	35.2	-3.2
COc1cc(C2C(C#N)=C(N)OC(C)=C2C(C)=O)c([N+](=O)[O-])cc1OC (centres undefined)	57.2*	-5.2
COc1ccc(C(=O)NC2CC(C)(C)NC(C)(C)C2)cc1[N+](=O)[O-]	-5.1	2.4
COc1cccc(-c2csc(Nc3cc(C)ccn3)n2)c1	32.0	-4.1
